# Data taken from PubChem BioAssay AID624170 (National Center for Advancing Translational Sciences (NCATS), 2012).
# Several values for one entry are separate records, joined by “and”; a condition that tells them apart may be missing. Equal entries are not always repeated. The whole screen tested about 410,000 compounds, of which about 850 (0.21%) were called active. Roughly 2% stayed inconclusive and do not appear here. Calls follow the shape of the dose curve; as a rule, active = well fitted inhibition curve with a large enough effect; inconclusive = small, poorly fitted or top-dose-only effect, or another doubt; inactive = no such curve, though single readings can be large or run the other way. For the sample, actives were picked, then their nearest neighbours and some compounds at random. Some structures have more than one record in an assay (separate samples or runs), and their calls can disagree.
# Target: Glutaminase kidney isoform, mitochondrial (Homo sapiens) (UniProt O94925)
# Assay: qHTS for Inhibitors of Glutaminase (GLS)
# Conditions: GLS enzymatic activity, qHTS titration; series mostly up to 45.5 µM; activity change, negative = inhibition: at the top concentration
# Method in brief: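 Glutamate formation by hKGA was monitored fluorometrically using coupled glutamate oxidase, HRP and Amplex Red. Substrate was added as 1 mM L-glutamine solution; incubation was 30 min at RT after an initial read.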
# % is scaled to controls: 0 for no effect and ±100 for the full control effect; potency is read from the fitted curve at half-maximal effect.
# Sequence of Glutaminase kidney isoform, mitochondrial (Homo sapiens) (O94925 whole entry, looked up, canonical isoform): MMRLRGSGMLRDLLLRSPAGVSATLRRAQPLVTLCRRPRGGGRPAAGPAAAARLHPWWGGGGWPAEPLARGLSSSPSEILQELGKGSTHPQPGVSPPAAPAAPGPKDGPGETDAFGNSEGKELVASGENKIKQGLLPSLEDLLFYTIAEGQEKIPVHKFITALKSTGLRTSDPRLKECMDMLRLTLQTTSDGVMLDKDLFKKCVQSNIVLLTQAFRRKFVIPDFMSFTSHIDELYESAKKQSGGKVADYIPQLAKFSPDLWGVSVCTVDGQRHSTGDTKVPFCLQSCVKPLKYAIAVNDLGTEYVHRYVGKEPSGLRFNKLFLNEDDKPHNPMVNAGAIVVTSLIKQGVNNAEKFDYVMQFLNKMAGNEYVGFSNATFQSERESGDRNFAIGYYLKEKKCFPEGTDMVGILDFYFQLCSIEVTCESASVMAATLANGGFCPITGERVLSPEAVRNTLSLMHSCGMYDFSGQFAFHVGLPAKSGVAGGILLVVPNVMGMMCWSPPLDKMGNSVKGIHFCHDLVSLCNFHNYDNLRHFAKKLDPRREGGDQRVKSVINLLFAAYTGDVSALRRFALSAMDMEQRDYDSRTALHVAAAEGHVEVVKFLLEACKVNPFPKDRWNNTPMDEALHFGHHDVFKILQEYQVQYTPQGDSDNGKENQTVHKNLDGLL
SMILES,Potency,"activity change, negative = inhibition"
O=C(O)/C=C/C(=O)NNc1ccc([N+](=O)[O-])cc1,11.2 µM (active),
Cc1ccc(CSc2nc3ccsc3c(=O)n2CCC(C)C)cc1,,6.64% (inactive)
O=C(/C=C/c1cccc(F)c1)NC1CC1,,4.05% (inactive)
CC(=O)OCC(=O)[C@@]1(O)CC[C@@H]2[C@H]3CCC4=CC(=O)C=C[C@]4(C)[C@]3(F)[C@@H](O)C[C@@]21C,,1.13% [at 20 µM] (inactive)
OCC(CO)NC1C[C@](O)(CO)[C@@H](O)[C@H](O)[C@H]1O (stereo partly specified),,-5.08% (inactive)
COc1cc(C(=O)N2CCC(c3ccncc3)CC2)cc(OC)c1OC,,-16% (inactive)
CNC(=O)CN1C(=O)c2cccnc2Sc2ccccc21,,6.23% (inactive)
NNc1nnc(NN)c2ccccc12,,18.4% (inactive)
Cc1cc2nc(NC(=O)c3ccc(S(=O)(=O)N4CCOCC4)cc3)sc2cc1C,,-6.57% (inactive)
O=C(Nc1ccccc1Cl)/C(Cl)=C(\Cl)S(=O)c1ccccc1 (stereo unspecified),1.78 µM (active),
CCOC(=O)CN1C(C(=O)c2ccccc2)=C(OC(=O)C(C)(C)C)c2ccccc2S1(=O)=O,,-4.55% (inactive)
C=C1C(=CC=C2CCC[C@@]3(C)[C@@H]2CC[C@H]3[C@H](C)CCCC(C)C)C[C@@H](O)C[C@@H]1O,,-7.16% (inactive)
Cc1cc(C)c2nc(SCC(=O)N(C)C3CCS(=O)(=O)C3)cc(C)c2c1 (stereo unspecified),,-2.3% (inactive)
CC(C)OCCCNc1nc2c(c(=O)n(Cc3ccccc3F)c(=O)n2C)n1C,12.6 µM (active),
CCOC(=O)Cc1cccc(-c2cc(CCCCCCc3ccc(O[C@H]4O[C@H](COC(C)=O)[C@@H](OC(C)=O)[C@H](OC(C)=O)[C@@H]4OC(C)=O)c(-c4cccc(CC(=O)OCC)c4)c3)ccc2O[C@H]2O[C@H](COC(C)=O)[C@@H](OC(C)=O)[C@H](OC(C)=O)[C@@H]2OC(C)=O)c1,,3.57% (inactive)
Cc1cccc(C(C)C)c1NC(=O)C(NS(=O)(=O)c1cccc2nsnc12)c1ccccc1 (stereo unspecified),,-0.851% (inactive)
CC(C)(C)C1C/C(=C/c2ccco2)C(=O)/C(=C/c2ccco2)C1 (stereo unspecified),22.4 µM (active),
COC(=O)Cc1ccc(OCC(=O)NC2CCCC2)cc1,,5.37% (inactive)
Cc1ccnc(-n2sc3ccccc3c2=O)n1,10 µM (active),
FCOC(C(F)(F)F)C(F)(F)F,,-0.0238% (inactive)
C=CCn1c(Cn2nnc3ccccc32)nnc1SCC(=O)N/N=C/c1cc(Br)cc(OC)c1O,,28.5% (inactive)

SMILES,Potency,"activity change, negative = inhibition"
O=C(Nc1ccccc1Cl)N1CCC(CN2CCCC2)CC1,,3.88% (inactive)
CCOc1ccc(-n2c(SCC(=O)NCc3ccccc3)nc3n[nH]c(C)c3c2=N)cc1,,-24.6% (inactive)
CC[C@]1(C)CC(=O)NC1=O,,0.282% (inactive)
CCOc1ccc(N/C(N)=N/c2nc(C)c(C)c(=O)[nH]2)cc1,,4.49% (inactive)
O=C1c2c(O)cccc2[C@@H]([C@@H]2O[C@H](CO)[C@@H](O)[C@H](O)[C@H]2O)c2cc(CO)cc(O)c21,,-1.67% (inactive)
COc1cc(OC)cc(C(=O)Nc2cc3nn(-c4ccccc4)nc3cc2Cl)c1,,-7.39% (inactive)
O=C(Nc1ccccc1)c1nnsc1S(=O)(=O)c1ccc(Cl)cc1,14.1 µM (active),
Cc1ccccc1NC(=O)c1cc2c([nH]c1=O)CC(C)(C)CC2=O,,-24% (inactive)
COc1ccc(OC)c(NC(=O)Cn2c(=O)n(Cc3ccccc3)c(=O)c3ccccc32)c1,,-4.18% (inactive)
CCN(CC)S(=O)(=O)c1ccc2c3c(cccc13)C(=O)S2,,-7.06% (inactive)
NC(=O)[C@H]1CC2(CC(c3cccc(NC(=O)[C@H]4CCC(=O)N4)c3)=NO2)CN1C(=O)c1ccccc1C(=O)c1ccccc1 (stereo partly specified),,7.06% (inactive)
COc1ccc(OC)c(NC(=O)CSc2nc3cccnc3n2C)c1,,-1.35% (inactive)
CC1(C)SC2C(NC(=O)COc3ccccc3)C(=O)N2C1C(=O)O (stereo unspecified),inactive and 8.91 µM (active),
CCCc1c2oc(C(=O)O)cc(=O)c2cc2c(=O)cc(C(=O)O)n(CC)c12,,-0.467% (inactive)
COCCn1c(Cc2cccn2C)nnc1SCC(=O)Nc1nccs1,,-12.2% (inactive)
O=C(Nc1ccccc1Cl)N1CCC(CN2CCCCC2)CC1,,-5.88% (inactive)
CCC(=O)Nc1cccc(C2=NOC3(C2)C[C@@H](C(N)=O)N(C(=O)c2cc([N+](=O)[O-])cc([N+](=O)[O-])c2C)C3)c1 (stereo partly specified),,-2.13% (inactive)
Cc1cc(C)c2nc(-c3ccco3)cc(C(=O)O)c2c1,11.2 µM (active),
CC1(C)S[C@@H]2[C@H](NC(=O)COc3ccccc3)C(=O)N2C1C(=O)OCc1ccccc1 (stereo partly specified),,4.77% (inactive)
CC(=O)c1ccc(NC(=O)COc2ccccc2-c2nc(-c3ccccc3)no2)cc1,,1.67% (inactive)
